The values below come from PubChem BioAssay (Tox21).

Molecules are shown by their SMILES. A number with no mark means an inactive call. Records with an inconclusive call do not appear. Activity calls are given as the source filed them. Calls follow the shape of the dose curve; as a rule, active = well fitted curve in the direction sought with a large enough effect in the repeat runs; inconclusive = weak or mixed curves; inactive = no such curve, though single readings can be large; an effect the other way counts as inactive or inconclusive.

Assay [1] can be described thus: qHTS RealTime-Glo MT Cell Viability Assay in HepG2 cells - 8 hour (AID 1224873). Also: nearly all actives have a fitted effect of over 55% in size. An outline of the steps: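 HepG2 cells mixed with RealTime-Glo MT reagents (NanoLuc plus cell-permeant prosubstrate) were seeded at 600 cells/well, incubated 5 h at 37 C/5% CO2, then pinned with compounds in DMSO; nonlytic luminescence tracked viability during 40 h treatment.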
In general terms: In qHTS, concentration-response curves come from the screen itself.

Assay [2] can be described thus: qHTS RealTime-Glo MT Cell Viability Assay in HEK293 cells - 40 hour (AID 1224874). Also: nearly all actives have a fitted effect of over 50% in size. The following applies: RealTime-Glo luminescence; max response: stronger effect = lower value. An outline of the steps:
(§1)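 Real-time viability in HEK293: signal arises when living cells convert a prosubstrate for NanoLuc in the medium, so luminescence tracks viable cell number. Compound (23 nL, DMSO) added 5 h post-seeding; kinetic reads at 0–40 h, 37 C.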

Assay [3] is described as follows: A CellTox Green Cytotoxicity Assay to monitor cytotoxicity in HEK293 cells - 24 hour (AID 1224875). Also: nearly all actives have a fitted effect of over 45% in size. Also: potency is read from the fitted curve at half-maximal effect. As to activity change: series mostly up to about 77 µM. The method in brief: (§2)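 Cells (HEK293, 600/well) and dye reagent are dispensed together. After 5 h at 37 C, 23 nL compound is pinned in. Plates stay at 37 C for 40 h with fluorescence read at 0h, 8h, 16h, 24h, 32h and 40h.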
A short description of assay [4]: A CellTox Green Cytotoxicity Assay to monitor cytotoxicity in HepG2 cells - 16 hour (AID 1224876). Also: nearly all actives have a fitted effect of over 45% in size. An outline of the steps: (§3)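 Cells and non-lytic dye reagent are dispensed together (600 HepG2 cells/well) and incubated 5 h before DMSO compound transfer. Kinetic fluorescence is then recorded in the same wells during 40 h at 37 C.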
Assay [5] in a line: qHTS RealTime-Glo MT Cell Viability Assay in HepG2 cells - 32 hour (AID 1224877). Also: nearly all actives have a fitted effect of over 55% in size. The method in brief:
(§4)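 Cells + NanoLuc/prosubstrate dispensed (600 cells/well) → 5 h at 37 C/5% CO2 → compounds in DMSO transferred → 40 h incubation at 37 C, luminescence read at 0, 8, 16, 24, 32, 40 h.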

The nature of assay [6]: A CellTox Green Cytotoxicity Assay to monitor cytotoxicity in HepG2 cells - 24 hour (AID 1224878). Also: nearly all actives have a fitted effect of over 45% in size. The method in brief: as §3
Assay [7] can be described thus: A CellTox Green Cytotoxicity Assay to monitor cytotoxicity in HepG2 cells - 40 hour (AID 1224879). Also: nearly all actives have a fitted effect of over 40% in size. Also: potency is read from the fitted curve at half-maximal effect. An outline of the steps:
as §3

Assay [8] in a line: qHTS RealTime-Glo MT Cell Viability Assay in HEK293 cells - 0 hour (AID 1224880). Also: top concentration of the series differs between compounds; nearly all actives have a fitted effect of over 45% in size. An outline of the steps:
as §1

Assay [9] can be described thus: A CellTox Green Cytotoxicity Assay to monitor cytotoxicity in HEK293 cells - 32 hour (AID 1224881). Also: nearly all actives have a fitted effect of over 40% in size. Also: potency is read from the fitted curve at half-maximal effect. An outline of the steps: as §2
Assay [10] can be described thus: A CellTox Green Cytotoxicity Assay to monitor cytotoxicity in HepG2 cells - 0 hour (AID 1224882). Also: nearly all actives have a fitted effect of over 35% in size. The method in brief: as §3
Assay [11] is described as follows: A CellTox Green Cytotoxicity Assay to monitor cytotoxicity in HepG2 cells - 32 hour (AID 1224883). Also: nearly all actives have a fitted effect of over 50% in size. An outline of the steps:
as §3

Assay [12] can be described thus: A CellTox Green Cytotoxicity Assay to monitor cytotoxicity in HEK293 cells - 8 hour (AID 1224884). Also: nearly all actives have a fitted effect of over 35% in size. Also: potency is read from the fitted curve at half-maximal effect. An outline of the steps: as §2
A short description of assay [13]: qHTS RealTime-Glo MT Cell Viability Assay in HepG2 cells - 16 hour (AID 1224885). Also: nearly all actives have a fitted effect of over 50% in size. An outline of the steps:
as §4

A short description of assay [14]: qHTS RealTime-Glo MT Cell Viability Assay in HEK293 cells - 24 hour (AID 1224886). Also: top concentration of the series differs between compounds; nearly all actives have a fitted effect of over 50% in size. The method in brief:
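Tox21 10K qHTS, HEK293, 600 cells/well, RealTime-Glo reagent co-dispensed with cells; 5 h preincubation, compound by pintool, 37 C, luminescence at 0–40 h.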

A short description of assay [15]: qHTS RealTime-Glo MT Cell Viability Assay in HEK293 cells - 8 hour (AID 1224887). The method in brief: as §1
A short description of assay [16]: A CellTox Green Cytotoxicity Assay to monitor cytotoxicity in HEK293 cells - 16 hour (AID 1224888). Also: nearly all actives have a fitted effect of over 35% in size. The method in brief: as §2
A short description of assay [17]: qHTS RealTime-Glo MT Cell Viability Assay in HepG2 cells - 0 hour (AID 1224889). Also: nearly all actives have a fitted effect of over 50% in size. An outline of the steps: as §4
The nature of assay [18]: A CellTox Green Cytotoxicity Assay to monitor cytotoxicity in HepG2 cells - 8 hour (AID 1224890). Also: nearly all actives have a fitted effect of over 45% in size. The method in brief: as §3
The nature of assay [19]: qHTS assay to identify small molecule antagonists of the estrogen receptor alpha (ER-alpha) signaling pathway using the BG1 cell line in the presence of 0.1 nM 17-beta-estradiol - cell viability counter screen (AID 1259241). Also: nearly all actives have a fitted effect of over 40% in size. The method in brief:
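Estradiol-stimulated (0.1 nM) VM7Luc4E2 cells exposed to compounds 22 hr; viability measured by fluorescence of cleaved CellTiter-Fluor substrate after 30 min.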

Assay [20] is described as follows: qHTS assay to identify small molecule antagonists of the androgen receptor (AR) signaling pathway using the MDA cell line in the presence of 0.5 nM R1881 - cell viability counter screen (AID 1259242). Also: nearly all actives have a fitted effect of over 45% in size. An outline of the steps:
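Steps: plate MDA-kb2 cells, rest 5 hr at 37C without CO2; pin in compounds in DMSO; add R1881 to 0.5 nM final; incubate 16 hr; add CellTiter-Fluor, 30 min; read fluorescence.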
% is scaled to controls: 0 for no effect and ±100 for the full control effect.

In the case of `O=Cc1ccc(F)cc1`, the Potency entry in [1], in assay [3], in assay [4], in assay [5], in assay [6] and in [7] was “inactive” each time. Besides, the Potency entry in assay [8], in [9], in assay [10], in assay [11], in assay [12] and in [13] was “inactive” throughout. In addition, the Potency result in assay [14], in assay [15], in assay [16], in assay [17], in assay [18] and in assay [19] was “inactive” throughout. Besides, the Potency entry in [20] was “inactive”. Moreover, the max response in assay [2] was 3.4%.

Take `CCCC(O)C(O)CO` (centres undefined): the Potency result in [1], in assay [3], in [4], in assay [5], in assay [6] and in [7] was “inactive” throughout. Also, the Potency entry in assay [8], in assay [9], in assay [10], in [11], in [12] and in assay [13] was “inactive” throughout. The Potency result in assay [14], in assay [15], in assay [16], in assay [17], in assay [18] and in assay [19] was “inactive” in each case. Further, in assay [20], the Potency result is “inactive”. Also, the max response in assay [2] is 4.32%.

`c1cc2c3c(c1)ccc1cccc(c13)C2`: the Potency entry in [1], in assay [4], in [5], in [6], in assay [7] and in assay [8] was “inactive” each time. Besides, the Potency entry in assay [10], in assay [11], in [13], in assay [14], in assay [15] and in [17] was “inactive” each time. Further, the Potency entry in assay [18], in assay [19] and in assay [20] was “inactive” throughout. The max response in assay [2] was -20.7%. For the same compound, the Potency in [3] was 56.1 µM (active); in assay [9], 50 µM (active); in assay [12], 56.1 µM (active).

As to `O=C=NCc1cccc(CN=C=O)c1`, the viability change, negative = cytotoxic in [1] is 3.05% [at 15.8 µM]; in assay [20] it was -0.671% [at 19 µM]. Further, in [2], the max response was 3.93%. Besides, the activity change was -11.7% [at 15.8 µM, stronger effect = higher value] in assay [3] and -10.6% [at 15.8 µM, stronger effect = higher value] in assay [16]. The cytotoxicity increase is 2.28% [at 15.8 µM] in assay [4]; -0.536% [at 15.8 µM] in assay [7]; -11.9% [at 15.8 µM] in assay [9]; -2.41% [at 15.8 µM] in [11]; -1.28% [at 15.8 µM] in assay [12]; -0.221% [at 15.8 µM] in [18]. The activity change, negative = cytotoxic in assay [5] was 0.5% [at 15.8 µM]; in [13], 0.437% [at 15.8 µM]. Further, the cytotoxicity is 0.14% [at 15.8 µM] in [6] and 0.25% [at 15.8 µM] in assay [10]. For the same compound, the activity change, negative = cytotoxicity is 5.7% [at 15.8 µM] in [8]; 4.88% [at 15.8 µM] in [14]; 1.79% [at 15.8 µM] in assay [15]; 2.48% [at 15.8 µM] in [17]; -0.0453% [at 19 µM] in assay [19].

For the compound `CCN1CCN(c2cc(-c3ccc(F)cc3)c3c(n2)CCCCCC3)CC1`, the viability change, negative = cytotoxic in assay [1] was 1.26% [at 15.8 µM]; in assay [20], 1.73% [at 19 µM]. Moreover, the max response in [2] was -18.7%. Further, the activity change in [3] is 2.45% [at 15.8 µM, stronger effect = higher value]; in [16], 4.21% [at 15.8 µM, stronger effect = higher value]. Further, the cytotoxicity increase in assay [4] is 12.3% [at 15.8 µM]; in assay [9], 10% [at 15.8 µM]; in assay [11], 34% [at 15.8 µM]; in [12] it was -3.6% [at 15.8 µM]; in [18], 2.47% [at 15.8 µM]. Also, the figures for the activity change, negative = cytotoxic in assay [5] and in assay [13] were -10.2% [at 15.8 µM] and -4% [at 15.8 µM], respectively. In addition, the figures for the cytotoxicity in assay [6] and in assay [10] were 24% [at 15.8 µM] and -0.25% [at 15.8 µM], respectively. Further, in [7], the Potency is 11.7 µM (active). The activity change, negative = cytotoxicity in [8] is 9.2% [at 15.8 µM]; in assay [14], -6.43% [at 15.8 µM]; in [15], 3.49% [at 15.8 µM]; in assay [17] it was 21.1% [at 15.8 µM]; in [19], 4.69% [at 19 µM].

Consider `Cc1cnccn1`, for which the Potency result in [1], in [3], in assay [4], in assay [5], in assay [6] and in [7] was “inactive” throughout. The Potency entry in assay [8], in assay [9], in [10], in [11], in [12] and in assay [13] was “inactive” in each case. For the same compound, the Potency entry in assay [14], in assay [15], in [16], in assay [17], in assay [18] and in assay [19] was “inactive” each time. Further, in assay [20], the Potency result was “inactive”. In addition, in assay [2], the max response was 8.17%.
